Data reported in PubChem BioAssay (Tox21).
“And” between values parts separate entries of the source, which are not always exact repeats. Equal values may be shown once. Inconclusive results are not listed. The source made the active and inactive calls. Unless noted, calls follow the shape of the dose curve; as a rule, active = well fitted curve in the direction sought with a large enough effect in the repeat runs; inconclusive = weak or mixed curves; inactive = no such curve, though single readings can be large; an effect the other way counts as inactive or inconclusive.

Assays:
[1] = qHTS assay for small molecules that induce genotoxicity in human embryonic kidney cells expressing luciferase-tagged ATAD5 (AID 651632); also: nearly all actives have a fitted effect of over 15% in size; also: potency is read from the fitted curve at half-maximal effect
Method in brief: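 Genotoxicity read-out via ATAD5-luciferase: HEK293T cells, 16 hr compound incubation at 37C, Amplite detection.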

[2] = qHTS assay for small molecules that induce genotoxicity in human embryonic kidney cells expressing luciferase-tagged ATAD5 - cell viability (AID 651634; calls by dose curve; also: nearly all actives have a fitted effect of over 25% in size; also: potency is read from the fitted curve at half-maximal effect)
Method in brief: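 Live-cell protease activity (CellTiter-Fluor, fluorescence) indicates viability. HEK293T cells with luciferase-tagged ATAD5; 15.5 hr compound treatment at 37C.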

[3] = qHTS assay for small molecule disruptors of the mitochondrial membrane potential - cell viability (AID 720634; calls by dose curve; also: nearly all actives have a fitted effect of over 20% in size; also: potency is read from the fitted curve at half-maximal effect)
Method in brief: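 Human hepatoma HepG2 cells were treated for 1 hr with test chemicals, then given m-MPI dye and CellTiter-Glo. Cell viability reflects luminescence proportional to cellular ATP.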

[4] = qHTS assay for small molecule disruptors of the mitochondrial membrane potential (AID 720635); also: potency is read from the fitted curve at half-maximal effect
Method in brief: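 HepG2 cells (2,000/well) attached overnight at 37C, then took compound for 1 hr at 37C, 5% CO2. Mito-MPS dye was added for 30 min; fluorescence was read at 490/535 nm (monomers) and 540/590 nm (aggregates).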

[5] = qHTS assay to test for compound auto fluorescence at 590 nm (red) in HepG2 cells (AID 720674)
Method in brief: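 Intrinsic compound fluorescence in the red window (Ex/Em 540/590 nm) is measured in attached HepG2 cells exposed for 1 hr, DMSO vehicle as baseline, benchmarked to Rose Bengal sodium.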

[6] = qHTS assay to test for compound auto fluorescence at 535 nm (green) in HepG2 cells (AID 720675)
[7] = qHTS assay to test for compound auto fluorescence at 460 nm (blue) in HEK293 cells (AID 720678)
Method in brief: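 After cell attachment (4-5 hr, 37C), compounds were pinned onto HEK293 monolayers in 10% dialyzed FBS medium. The blue channel (405/460 nm) was read following overnight culture. Equivalency was calculated against triamterene.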

[8] = qHTS assay to test for compound auto fluorescence at 590 nm (red) in HEK293 cells (AID 720679)
Method in brief: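 Plates of HEK293 cells (10% dialyzed FBS) are treated with 23 nL compound or DMSO vehicle after a 4-5 hr attachment period, incubated overnight at 37C, and read for red fluorescence at 540/590nm.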

[9] = qHTS assay to test for compound auto fluorescence at 535 nm (green) in HEK293 cells (AID 720680)
[10] = qHTS assay to test for compound auto fluorescence at 460 nm (blue) in HEK293 cell free culture (AID 720681)
Method in brief: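 Test compounds were pinned into cell-free culture medium (DMEM with 10% FBS) and fluorescence was read directly at Ex/Em 405/460 nm. Signals were expressed as fluorescence equivalents of triamterene, with DMSO vehicle as control.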

[11] = qHTS assay to test for compound auto fluorescence at 535 nm (green) in HEK293 cell free culture (AID 720682)
Method in brief: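 Compounds were pin-transferred into cell-free DMEM with 10% FBS, and green fluorescence was read at excitation 485 nm and emission 535 nm. Intensities were expressed as fluorescein-equivalent values.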

[12] = qHTS assay to test for compound auto fluorescence at 590 nm (red) in HEK293 cell free culture (AID 720683)
Method in brief: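 Tox21 10K library compounds were pinned into cell-free DMEM with 10% FBS and fluorescence was read at excitation 540 nm. Activity is expressed as Rose Bengal sodium equivalency.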

[13] = qHTS assay to test for compound auto fluorescence at 590 nm (red) in HepG2 cell free culture (AID 720684)
Method in brief: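 Measured in medium alone (MEM containing 10% FBS) following pintool addition of compound; emission at 590 nm with 540 nm excitation, referenced to Rose Bengal sodium.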

[14] = qHTS assay to test for compound auto fluorescence at 460 nm (blue) in HepG2 cell free culture (AID 720685)
Method in brief: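 Compound (23 nL) or DMSO pinned into cell-free MEM with 10% FBS; blue fluorescence read at 405/460 nm excitation/emission, expressed as auto-fluorescence equivalency to triamterene.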

[15] = qHTS assay to test for compound auto fluorescence at 535 nm (green) in HepG2 cell free culture (AID 720686)
[16] = qHTS assay to test for compound auto fluorescence at 460 nm (blue) in HepG2 cells (AID 720687)
Method in brief: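 Cells (2,000/well in MEM with 10% FBS) attached overnight at 37 C, then were exposed to compound or DMSO for 1 hr at 37 C, 5% CO2. Fluorescence read at Ex/Em 405/460 nm, expressed as triamterene-equivalent signal.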

[17] = biological target: Glucocorticoid receptor (Homo sapiens) (UniProt P04150); test: qHTS assay to identify small molecule agonists of the glucocorticoid receptor (GR) signaling pathway (AID 720691; active = well fitted activation curve with a large enough effect in the signal ratio in the repeat runs, not every such curve was filed as active; the % refers to the signal ratio; also: potency is read from the fitted curve at half-maximal effect)
Sequence of Glucocorticoid receptor (Homo sapiens) (P04150 whole entry, looked up): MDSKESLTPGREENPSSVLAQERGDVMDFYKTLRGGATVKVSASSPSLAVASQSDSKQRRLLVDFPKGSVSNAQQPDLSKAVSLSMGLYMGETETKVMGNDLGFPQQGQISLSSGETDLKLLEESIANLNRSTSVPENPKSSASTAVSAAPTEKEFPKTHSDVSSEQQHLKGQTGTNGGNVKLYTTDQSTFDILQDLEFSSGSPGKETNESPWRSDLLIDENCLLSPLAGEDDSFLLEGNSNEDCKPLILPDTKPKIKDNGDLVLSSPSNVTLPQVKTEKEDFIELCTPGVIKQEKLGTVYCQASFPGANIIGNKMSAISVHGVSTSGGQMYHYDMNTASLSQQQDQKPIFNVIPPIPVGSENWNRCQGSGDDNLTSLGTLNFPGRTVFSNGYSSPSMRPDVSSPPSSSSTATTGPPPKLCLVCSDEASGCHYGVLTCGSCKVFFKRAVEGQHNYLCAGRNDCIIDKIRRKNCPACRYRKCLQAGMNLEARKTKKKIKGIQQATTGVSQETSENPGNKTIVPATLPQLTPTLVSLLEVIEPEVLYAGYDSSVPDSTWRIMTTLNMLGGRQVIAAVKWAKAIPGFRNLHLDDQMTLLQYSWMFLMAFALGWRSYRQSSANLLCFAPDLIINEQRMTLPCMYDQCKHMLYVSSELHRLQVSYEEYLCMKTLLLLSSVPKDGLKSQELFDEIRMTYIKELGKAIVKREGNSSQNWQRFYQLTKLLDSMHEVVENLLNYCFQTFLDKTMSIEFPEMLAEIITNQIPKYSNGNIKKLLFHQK
Method in brief: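 Beta-lactamase reporter activity, read as fluorescence intensity, was measured in GR-bla HeLa cells exposed to compounds for 18 h at 37 C and then loaded with LiveBLAzer B/G FRET substrate for 2 h at room temperature.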

[18] = qHTS assay for small molecule agonists of the p53 signaling pathway - cell viability (AID 651633; calls by dose curve; also: nearly all actives have a fitted effect of over 30% in size; also: potency is read from the fitted curve at half-maximal effect)
Method in brief: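 p53RE-bla cells, seeded at 4,000 per well and rested 5 h at 37 C/5% CO2, received compounds in DMSO for 16 h at 37 C. CellTiter-Glo was then added, and luminescence was read after 30 min at room temperature to gauge cytotoxicity.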

[19] = biological target: Glucocorticoid receptor (Homo sapiens) (UniProt P04150); test: qHTS assay to identify small molecule antagonists of the glucocorticoid receptor (GR) signaling pathway (AID 720692; active = well fitted inhibition curve with a large enough effect in the signal ratio in the repeat runs, not every such curve was filed as active; the % refers to the signal ratio; also: potency is read from the fitted curve at half-maximal effect)
Method in brief: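 Fluorescence from cleaved LiveBLAzer B/G FRET substrate reports GRE-driven beta-lactamase in HeLa cells; compounds are tested against 5 nM dexamethasone (final) over 18 h at 37 C, substrate incubation 2 h at room temperature.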
% is scaled to controls: 0 for no effect and ±100 for the full control effect.

Cc1cc(N=Nc2ccccc2C)ccc1N
active: Potency [1] 6.11 µM and 6.86 µM | Potency [2] 48.6 µM | Potency [3] 19.3 µM and 15.4 µM | Potency [4] 15.4 µM and 30.6 µM
inactive: outcome [5] | outcome [6] | Potency [7] | outcome [8] | outcome [9] | Potency [10] | outcome [11] | outcome [12] | outcome [13] | Potency [14] | outcome [15] | Potency [16] | Potency [17]

CCc1nn(C)c(C(=O)NCc2ccc(C(C)(C)C)cc2)c1Cl
active: Potency [3] 12.2 µM | Potency [4] 15.4 µM
inactive: Potency [1] | Potency [2] | outcome [5] | outcome [6] | Potency [7] | outcome [9] | Potency [10] | outcome [11] | outcome [12] | outcome [13] | Potency [14] | outcome [15] | Potency [16]

CC(C)C1CCC(Cc2ccc(Cl)cc2)C1(O)Cn1cncn1 (stereo unspecified)
active: Potency [2] 53.9 µM | Potency [4] 15.2 µM
inactive: Potency [1] | outcome [5] | outcome [6] | Potency [7] | outcome [8] | outcome [9] | Potency [10] | outcome [11] | outcome [13] | Potency [14] | outcome [15] | Potency [16]

CC1(C)CC/C(=C/c2ccc(Cl)cc2)C1(O)Cn1cncn1 (stereo unspecified)
inactive: Potency [1] | Potency [3] | outcome [5] | outcome [6] | Potency [7] | outcome [9] | Potency [10] | outcome [11] | outcome [13] | Potency [14] | outcome [15] | Potency [16] | Potency [17]

CC(=O)[O-].[Tl+]
inactive: outcome [5] | outcome [6] | Potency [7] | outcome [8] | outcome [9] | Potency [10] | outcome [11] | outcome [13] | Potency [14] | outcome [15] | Potency [16]
active: Potency [18] 43.5 µM

CC(C)OC(=O)C(O)(c1ccc(Cl)cc1)c1ccc(Cl)cc1
active: Potency [4] 24.3 µM | Potency [19] 30.9 µM
inactive: Potency [1] | Potency [2] | outcome [5] | outcome [6] | Potency [7] | outcome [9] | Potency [10] | outcome [11] | outcome [12] | outcome [13] | Potency [14] | outcome [15] | Potency [16] | Potency [17]

O=[N+]([O-])O.O=[N+]([O-])O.[Cd]
inactive: outcome [5] | outcome [6] | Potency [7] | outcome [8] | outcome [9] | Potency [10] | outcome [11] | outcome [12] | outcome [13] | Potency [14] | outcome [15] | Potency [16]
active: Potency [2] 1.22 µM | Potency [17] 0.389 µM | Potency [19] 43.6 µM

CN(C)C(=S)S
inactive: Potency [18] | Potency [2] | Potency [3] | Potency [4] | outcome [5] | outcome [6] | Potency [7] | outcome [8] | outcome [9] | Potency [10] | outcome [11] | outcome [13] | Potency [14] | outcome [15] | Potency [16]

CC(=O)[O-].CC(=O)[O-].O.O.[Cd+2]
inactive: outcome [5] | outcome [6] | Potency [7] | outcome [8] | outcome [9] | Potency [10] | outcome [11] | outcome [13] | Potency [14] | outcome [15] | Potency [16]
active: Potency [2] 0.214 µM

C[C@H]1CC[C@@H]2[C@@H](C)[C@H]3[C@H](C[C@H]4[C@@H]5CC=C6CC(O[C@@H]7O[C@H](CO)[C@H](O)[C@H](O[C@@H]8O[C@H](CO)[C@@H](O)[C@H](O)[C@H]8O)[C@H]7O[C@H]7O[C@@H](C)[C@H](O)[C@@H](O)[C@H]7O)CC[C@]6(C)[C@H]5CC[C@]34C)N2C1 (stereo partly specified)
inactive: outcome [5] | outcome [6] | Potency [7] | outcome [8] | outcome [9] | Potency [10] | outcome [11] | outcome [13] | Potency [14] | outcome [15] | Potency [16] | Potency [17] | Potency [19]
active: Potency [2] 26.6 µM and 63.1 µM | Potency [3] 18.8 µM and 70.8 µM | Potency [4] 18.8 µM and 35.5 µM

O=C(Nc1ccc2[nH]ccc2c1)c1cc2cc(F)ccc2n1Cc1cccc(F)c1
active: Potency [4] 0.686 µM
inactive: Potency [1] | outcome [5] | outcome [6] | Potency [7] | outcome [8] | outcome [9] | Potency [10] | outcome [11] | outcome [13] | Potency [14] | outcome [15] | Potency [16]

N#CC(Cl)Cl
inactive: Potency [18] | Potency [2] | Potency [3] | outcome [5] | outcome [6] | Potency [7] | outcome [8] | outcome [9] | Potency [10] | outcome [11] | outcome [12] | outcome [13] | Potency [14] | outcome [15] | Potency [16]

Fc1cccc(Cl)c1CCl
inactive: Potency [1] | Potency [3] | outcome [5] | outcome [6] | Potency [7] | outcome [9] | Potency [10] | outcome [11] | outcome [12] | outcome [13] | Potency [14] | outcome [15] | Potency [16] | Potency [17]

Fc1ccc(Oc2ccnc3cc(Cl)cc(Cl)c23)cc1
inactive: Potency [1] | outcome [5] | outcome [6] | Potency [7] | outcome [8] | outcome [9] | Potency [10] | outcome [11] | outcome [12] | outcome [13] | Potency [14] | outcome [15] | Potency [16] | Potency [17]
active: Potency [4] 30.6 µM

CN(C)C(=S)[S-].CN(C)C(=S)[S-].[Cu+2]
inactive: Potency [18] | Potency [3] | fluorescence, relative to Rose Bengal [5] 0.166% [at 18.6 µM] | fluorescence, % of fluorescein control [6] -0.0148% [at 18.6 µM] | fluorescence, % of triamterene [7] -0.0228% [at 18.6 µM] | fluorescence, % of fluorescein [9] -0.0159% [at 18.6 µM] | fluorescence, % of fluorescent control [10] -0.0097% [at 18.6 µM] | activity change [11] 0.0031% [at 18.6 µM] | fluorescence, % of fluorescent control [12] 0.0139% [at 18.6 µM] | fluorescence, % of Rose Bengal [13] 0.0949% [at 18.6 µM] | fluorescence, % of fluorescent control [14] -0.0974% [at 18.6 µM] | fluorescence, % of fluorescein control [15] 0.0404% [at 18.6 µM] | fluorescence, % of fluorescent control [16] 0.125% [at 18.6 µM]
active: Potency [4] 0.592 µM
